# Experimental data from PubChem BioAssay (NCI).
# Compounds without any hit were thinned out: in the full panel of roughly 83,000, 20% have a hit.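 In brief: 96-well plates, 48 h treatment, single concentration, percent growth endpoint.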 Unmarked numbers belong to inactive results. The source made the active and inactive calls. How the source made its calls: active means growth percent below 10; inactive means the rest.
# Experiments:
# Assay in all cases: NCI-60 one-dose screen, 48 h (100 = growth as untreated, 0 = no growth, -100 = all killed)
# Settings in all cases: 10 µM unless noted
# HCT-15 colon = tested on: HCT-15 colon
# HT29 colon = tested on: HT29 colon
# SNB-75 CNS = tested on: SNB-75 CNS
# SNB-19 CNS = tested on: SNB-19 CNS
# U251 CNS = tested on: U251 CNS
# PC-3 prostate = tested on: PC-3 prostate
# SK-MEL-5 melanoma = tested on: SK-MEL-5 melanoma
# UACC-62 melanoma = tested on: UACC-62 melanoma
# SK-MEL-28 melanoma = tested on: SK-MEL-28 melanoma
# SK-MEL-2 melanoma = tested on: SK-MEL-2 melanoma
# EKVX NSCLC = tested on: EKVX NSCLC
# SN12C renal = tested on: SN12C renal
# UO-31 renal = tested on: UO-31 renal
# TK-10 renal = tested on: TK-10 renal
# ACHN renal = tested on: ACHN renal
# CAKI-1 renal = tested on: CAKI-1 renal
# A498 renal = tested on: A498 renal
# CCRF-CEM leukemia = tested on: CCRF-CEM leukemia
# MOLT-4 leukemia = tested on: MOLT-4 leukemia
SMILES,growth (HCT-15 colon),growth (HT29 colon),growth (SNB-75 CNS) [%],growth (SNB-19 CNS),growth (U251 CNS),growth (PC-3 prostate),growth (SK-MEL-5 melanoma),growth (UACC-62 melanoma),growth (SK-MEL-28 melanoma),growth (SK-MEL-2 melanoma),growth (EKVX NSCLC),growth (SN12C renal),growth (UO-31 renal),growth (TK-10 renal),growth (ACHN renal),growth (CAKI-1 renal),growth (A498 renal),growth (CCRF-CEM leukemia),growth (MOLT-4 leukemia)
CCN1CCN(C(=O)[C@]23CCC(C)(C)C[C@H]2C2=CC[C@@H]4[C@@]5(C)CC/C(=N/O)C(C)(C)[C@@H]5CC[C@@]4(C)[C@]2(C)CC3)CC1,15.4%,28.3%,59.3,70.4%,38%,39.6%,86.5%,87.9%,73.2%,95.6%,58.4%,16.2%,37%,136%,28.4%,54.3%,85.2%,38.3%,31%
CC1(n2nnnc2N2CCCN(c3ncccc3N)CC2)CCC1,58.3%,108%,81.7,98.6%,101%,75.3%,86.3%,94.9%,100%,110%,97.5%,95.7%,92.4%,99%,99.2%,90.7%,93.3%,103%,99.3%
CC1=CC(=O)N(c2cccc3c(N4C(=O)C=C(C)C4=O)cccc23)C1=O,-2.7% (active),18%,74.1,102%,83.9%,94.8%,105%,94.5%,103%,87.5%,108%,93.3%,33.3%,35.3%,1.27% (active),10.9%,124%,11.2%,4.75% (active)
Cc1ccc2c(c1)c1nc3cc(C)c(C)cc3nc1n2CCN(C)C,3.18% (active),19%,23.9,17.1%,23.7%,25%,15.4%,12.3%,17.2%,35.8%,19.7%,13.5%,-10.4% (active),27.7%,-0.699% (active),2.44% (active),35.7%,26.4%,8.57% (active)
Cc1cc2nc3c4cc([N+](=O)[O-])cc([N+](=O)[O-])c4n(CCN(C)C)c3nc2cc1C,57.2%,65.6%,72.3,68.2%,81.6%,77.1%,92.4%,87%,98.6%,108%,82.7%,59.7%,40.4%,117%,35.5%,49.6%,97%,63.1%,31.3%
CC1(C)NC2=C(C(Nc3cccnc3)N1)C(c1ccc([N+](=O)[O-])cc1)C(C(=O)c1ccc(N=[N+]=[N-])cc1)O2 (stereo not given),104%,113%,96.2,98.7%,101%,98.9%,102%,97.1%,103%,107%,99.8%,101%,88.3%,97.1%,102%,102%,108%,98.8%,102%
CN(C)c1ccc(-c2ccc(-c3ccc(C(=N)N)c(F)c3)s2)cc1,-80.8% (active),-61.2% (active),98.9,-71% (active),-96.2% (active),-90.4% (active),-64.9% (active),-93.3% (active),74.5%,-0.355% (active),-73.6% (active),-76.5% (active),-92.6% (active),-85.5% (active),-95.8% (active),-87.9% (active),4.91% (active),-37.4% (active),-19.3% (active)
C=C(C)[C@@H]1CC[C@]2(CN)CC[C@]3(C)[C@H](CC[C@@H]4[C@@](C)(CCCN)[C@H](C(=C)C)CC[C@]43C)[C@@H]12,62.8%,17.9%,79.8,89.5%,74%,71.5%,88.3%,100%,100%,107%,102%,82.5%,63%,119%,99.1%,75.5%,88.7%,66.6%,57%
CC1(C)CC[C@]2(C(=O)NCCNCCN)CC[C@]3(C)C(=CC[C@@H]4[C@@]5(C)CCC(=O)C(C)(C)[C@@H]5CC[C@]43C)[C@@H]2C1,27%,-2.78% (active),69.8,56.1%,-69.7% (active),40.9%,87.6%,-89.3% (active),38.6%,82.4%,94.8%,14.2%,87.8%,127%,12.2%,27.1%,81.5%,-17.8% (active),3.49% (active)
O=C(NO)c1ccc(Cn2c(=O)n(-c3ccccc3)c(=O)c3ccccc32)cc1,39.6%,41%,20.9,33.4%,-3.66% (active),-7.98% (active),16.5%,-24.6% (active),-1.55% (active),5.92% (active),21.6%,44.1%,50.5%,28.1%,55.7%,56.9%,-10.7% (active),2% (active),-2.07% (active)
Cc1cc2nc3c4cc(N)ccc4n(CCN(C)C)c3nc2cc1C,-24% (active),14.3%,20.1,13.2%,16.2%,21.8%,21.8%,6.43% (active),13.3%,17.6%,16.8%,8.2% (active),-6.21% (active),41.3%,-9.44% (active),-3% (active),46.3%,23.8%,3.65% (active)
CC(=O)O[C@H]1CC[C@]2(C)[C@H]3CC=C4[C@@H]5[C@H](C)[C@@H](C)CC[C@]5(C(=O)NCCNCCNCCN)CC[C@@]4(C)[C@]3(C)CC[C@H]2C1(C)C,63.3%,42.5%,70.8,82.6%,70.1%,57.7%,96.3%,91.7%,90.1%,105%,72.6%,78.3%,63.5%,101%,91.5%,55.8%,95.4%,62.1%,49.9%
C[C@H]1[C@H]2C3=CC[C@@H]4[C@@]5(C)C/C(=C/c6ccco6)C(=O)C(C)(C)[C@@H]5CC[C@@]4(C)[C@]3(C)CC[C@@]2(C(=O)N2CCOCC2)CC[C@@H]1C,40.2%,28.9%,99.4,71.3%,49.1%,39.1%,72.1%,60.5%,69.7%,106%,88.4%,73.8%,49%,99.6%,53.7%,42.5%,94%,14.2%,6.22% (active)
N=C(N)c1ccc(S(N)(=O)=O)cc1,104%,105%,96.1,99.1%,99.4%,98.4%,95.3%,99.2%,104%,99.9%,96.2%,94.5%,72.6%,96.6%,108%,92.5%,92%,107%,102%
O=C(N/N=C\c1ccccc1O)C1CC1,92.5%,107%,98.1,101%,103%,92%,109%,102%,114%,103%,109%,93.6%,71%,118%,108%,115%,113%,83.7%,101%
